An excerpt weighted towards active compounds, which were near 7.9% of everything screened.
Lassa entry inh: blocks Lassa virus binding to or entry into cells | 300,000 compounds, 1.2% hits | Lassa virus pseudotype entry inhibition, cell reporter | Potency, µM (highest dose often 37.9 µM), actives largely listed as inhibitors; calls by dose curve; tested in HEK293 cells; note: nearly all actives have a fitted effect of over 50% in size
Marburg entry inh: inhibitors of Marburg virus binding or cell entry; Marburg virus pseudotyped entry inhibition, cell reporter; Potency, µM (top dose mostly 37.8 µM), hits mostly inhibitors; 300,000 compounds, 1.8% hits; calls by dose curve; tested in HEK293 cells
FMDV antiviral: foot and mouth disease virus antiviral activity; FMDV antiviral cell-based qHTS; Potency, µM (top dose mostly 57.9 µM), hits mostly inhibitors; 410,000 compounds, 1.2% hits; AID 1159524; calls by dose curve; tested in HEK293T cells; note: read-out not given here; nearly all actives have a fitted effect of over 45% in size
HCMV inh: inhibitors of human cytomegalovirus; HFF cells, HCMV-luciferase reporter, 72 h; stronger effect = lower value; activity change, negative = inhibition, % at 57.5 µM; 410,000 compounds, 4.5% hits; AID 1259415; in the data active = activity change below about -60%; inconclusive = no clear call, values can overlap the other calls; inactive = above about -39%
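Cell-based, HFFs, 1000 cells/well, 16 h 37C; cpds in DMSO + HCMV-luc, MOI 1 PFU/cell; 72 h 37C; OneGlo luminescence after 5 min RT; norm. to buffer vs Salinomycin 10uM.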
HCV inhibitor: inhibitors of hepatitis C virus infection. Huh7.5.1 HCVcc-Cre infection, luciferase reporter, 44 h. Potency, µM (titrated, usually from 41.8 µM), usual class: inhibitors. 340,000 compounds, 3.4% hits. AID 651820; active = well fitted inhibition curve with a large enough effect; inconclusive = small, poorly fitted or top-dose-only effect, or another doubt; inactive = no such curve, though single readings can be large or run the other way
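1,000 cells/well; 4 h culture; + compound; + HCVcc-Cre (~0.5 moi); 44 h; luciferase substrate, RT 15 min; read 15 sec.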
Hits are given with their value; 0 = inactive; ? = inconclusive; - = not tested or not shown; ! = not active in a repeat; [ ] = remark or other dose.

SMILES | Lassa entry inh | Marburg entry inh | FMDV antiviral | HCMV inh | HCV inhibitor
COc1ccc(C(=O)NCC(c2ccc(N(C)C)cc2)N2CCCC2)c(OC)c1 (stereo not drawn) | 0 | - | 0 | 0 | -
CCCCc1nn2c(=O)cc(COC(=O)c3ccc(NC(=O)C(CC)CC)cc3)nc2s1 | 0 | - | ? | 0 | -
CCCCN(C)CCNC(=S)Nc1ccc2nc(N3CCN(CC)CC3)cc(C)c2c1 | 7.1µM | ? | 0 | 0 | ?
CCSC1=NC2(CCN(C(=O)NC3CCCCC3)CC2)N=C1c1ccc(C)c(C)c1 | ? | - | 0 | 0 | -
C=C(C)C(O)CC/C(C)=C/Cc1c(O)ccc(C(=O)/C=C/c2ccc(O)cc2)c1O (stereo not drawn) | - | - | ? | -67 | ?
Cc1ccc(-c2nnc(Nc3ccc(OC(F)(F)Cl)cc3)c3ccccc23)cc1S(=O)(=O)NC(C)(C)CO | 0 | ? | 0 | -94.8 | -
O=C(CN1C(=O)c2ccccc2S1(=O)=O)c1ccc(OC(F)F)cc1 | 0.89µM | 1.3µM | ? | - | 0
O=c1[nH]c(=O)n([C@H]2C[C@H](O)[C@@H](CO)O2)cc1/C=C/Br | - | 0 | - | - | -
Cc1cccc(C(=O)N2CCCC(Nc3ccc(C)c(C)c3)C2)n1 (stereo not drawn) | - | - | 0 | 0 | 0
COCc1c(C(=O)N2CCC(N(C)C)C2)cnn1-c1ncc2c(n1)-c1ccccc1CCC2 (stereo not drawn) | - | - | 0 | - | -
COc1ccc(OC)c(S(=O)(=O)N(C)CC(=O)Nc2cc(Cl)ccc2OC)c1 | 0 | 0 | ? | 0 | 11µM
CCOc1ccc(OCCC(=O)Nc2cccc(S(=O)(=O)N3CCCC3)c2)cc1 | ? | ? | 0 | 0 | 11µM
O=C(COc1ccc(Br)cc1)Nc1ccc(S(=O)(=O)Nc2ccccn2)cc1 | 0 | 0 | 0 | -70.2 | 0
CC(C)(C)c1ccc(OCCC(=O)Nc2cccc(S(=O)(=O)NC3=NCCCCC3)c2)cc1 | 10µM | ? | ? | -60 | 14µM
CCOC(=O)c1ccc(N2CCN(c3cc(Cl)ccc3C)CC2)c(NC(=O)Nc2ccc(OCC)cc2)c1 | 0 | - | 0 | 0 | -
Cc1ccc(-n2nc(C)c(C(=O)Nc3cccc(C(=O)NC4CC4)c3)n2)c(C)c1 | - | - | 28µM | ? | 11µM
Cc1ccccc1CNCc1c(C(=O)O)c(C)n(Cc2ccc(F)cc2Cl)c1C | 0 | 0 | 0 | 0 | -
COc1ccc(Cl)cc1NC(=O)Cn1ccn(-c2cc(C)cc(C)c2)c(=O)c1=O | 0 | - | 0 | 0 | -
COC(=O)C(C(=O)OC)C1OC23CN(S(=O)(=O)c4ccc(C)cc4)C=CC2(C)C3c2ccccc21 (stereo not drawn) | - | 0 | - | - | -
Cc1nc(Sc2ccccc2)c(C#N)c(C)c1[N+](=O)[O-] | 0 | 0 | ? | -103 | ?
CCN(CC)CCCNC(=O)c1sc2ncn(CC(=O)Nc3ccc(C)c(Cl)c3)c(=O)c2c1C | - | - | 0 | -63 | 14µM
COc1ccc(S(=O)(=O)Nc2cc3c(cc2N2CCOCC2)n(C)c(=O)n3C)cc1 | ? | 0 | 0 | 0 | -
Cc1cc(N2CCN(C)CC2)nc2ccc(NC(=S)N3CCN(c4ccc(Cl)cc4)CC3)cc12 | 0 | 0 | 0 | ? | ?
Cc1ccc2nc(COc3ccccc3NC(=O)C(C)(C)C)cc(=O)n2c1 | 0 | - | 0 | 0 | -
CCc1ccc(CNC(=O)CCCn2ccc3cc(S(=O)(=O)N4CCCC4)ccc32)cc1 | ? | - | 0 | -89 | -
SMILES | Lassa entry inh | Marburg entry inh | FMDV antiviral | HCMV inh | HCV inhibitor
Cn1nnnc1Sc1ncnc2scc(-c3ccc(Br)cc3)c12 | - | - | 17.8µM | -98.0 | -
Cc1cccc(COc2ncnc3nc[nH]c23)c1 | ? | 0 | 0 | 0 | 3.98µM
COC(=O)C(C)(N)Cc1ccc(O)cc1 (stereo not drawn) | ? | 2.82µM! | 0 | 0 | ?
O=C(CSc1nc2ccccc2c(=O)n1-c1ccc(F)cc1)Nc1ccc(C(=O)O)cc1 | 0 | 0 | 0 | 0 | 0
CC(C)C(=O)Nc1cccc(-c2nc3ncccc3o2)c1 | - | - | 0 | 0 | 0
O=C(NC1CCCCCC1)C1CCN(c2nc3ccccc3o2)CC1 | - | 0 | ? | -74 | 0
Cc1cc(C)cc(C(=O)N(C)C2CCCN(Cc3ccccc3F)C2)c1 (stereo not drawn) | - | - | 0 | 0 | 12.6µM
O=C(CN1C(=O)c2ccccc2S1(=O)=O)c1ccc(F)cc1 | - | - | 0 | -67 | 0
CCn1c2c(c(=O)n3ncc(C(=O)N4CCN(c5ccc(C(C)=O)cc5)CC4)c13)CN(Cc1ccc(OC)cc1)CC2 | 10µM | - | 20µM | 0 | -
CCOC(=O)CCn1nc(C)c2c(C)n(-c3ccccc3)nc2c1=O | 0 | 0 | 0 | 0 | -
CCS(=O)(=O)c1nc(S(=O)(=O)c2ccc(Cl)cc2)c(N2CCCC2)s1 | - | - | 0 | 0 | 0
O=C(NC12CC3CC(CC(C3)C1)C2)N1CCN(c2nc(-c3ccccc3)cs2)CC1 | ? | ? | 25µM | 0 | 0

From PubChem BioAssay
